Compound activity: PubChem BioAssay, National Center for Advancing Translational Sciences (NCATS)
Rows were chosen to be rich in hits. Some 6% of all compounds tested hit in one or more screens of this group.
DRD3 antagonist: antagonists of human D3 dopamine receptor; D3R cells, DiscoveRx beta-arrestin luminescence, antagonist mode; active compounds read low; 360,000 compounds, 2.5% hits; max response, negative = inhibition, %; P35462; AID 652054; in the data active = max response below about -50%; inconclusive = no clear call, values can overlap the other calls; note: % is set by controls: 0 for no effect and ±100 for the full control effect
Target sequence (P35462 whole entry, looked up): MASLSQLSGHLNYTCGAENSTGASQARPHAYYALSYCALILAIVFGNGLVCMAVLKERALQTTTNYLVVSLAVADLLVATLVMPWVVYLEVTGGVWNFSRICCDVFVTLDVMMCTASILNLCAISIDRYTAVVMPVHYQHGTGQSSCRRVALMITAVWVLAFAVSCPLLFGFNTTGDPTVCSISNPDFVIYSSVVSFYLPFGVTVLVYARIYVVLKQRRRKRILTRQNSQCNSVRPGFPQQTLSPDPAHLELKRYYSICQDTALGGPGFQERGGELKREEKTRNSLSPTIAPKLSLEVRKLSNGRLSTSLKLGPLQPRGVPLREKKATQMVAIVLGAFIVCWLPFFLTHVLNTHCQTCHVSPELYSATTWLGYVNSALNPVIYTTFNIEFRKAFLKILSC
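Cells expressing the human receptor were seeded at 1500 cells/well, incubated overnight at 37 degrees C in 5% CO2, then exposed to library compounds with dopamine controls for 90 minutes at 37 degrees C before luminescent detection.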
D1 PAM: human D1 dopamine receptor positive modulation; 360,000 compounds, 0.036% hits; potentiation, % at 10 µM; HEK293 TREx D1 cells, calcium flux, dopamine EC20 potentiation; AID 504651; in the data active = potentiation above about 30%; note: 0% is about no effect
D1 ag: agonists of human D1 dopamine receptor | 360,000 compounds, 1% hits | activation, % at 2 µM | HEK293 T-REx D1 cells, calcium flux, agonist mode | AID 504660; in the data active = activation above about 30%; note: 0% is about no effect
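Tetracycline-induced HEK293 TREx D1 cells, force-coupled to calcium signalling, were dye-loaded with a no-wash calcium kit. Compound was pin-added after a 10 s baseline. Fluorescence was read kinetically at 1 cycle/s for 180 s, with calcium rises flagged as agonism.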
DRD3 agonist: agonists of human D3 dopamine receptor | AID 652048 | 410,000 compounds, 0.58% hits | P35462 | D3R DiscoveRx beta-arrestin cells, luminescence, 90 min | max activation, %; in the data active = max activation above about 30%; note: 0% is about no effect
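Agonist-mode cell screen: cells plated at 1500/well and incubated overnight at 37 °C, then exposed to library compounds for 90 min at 37 °C. Detection reagent was added for 30–60 min at room temperature, and luminescence was read.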
D1 antag: human D1 dopamine receptor antagonism; P21728; HEK293 TREx D1 cells, calcium flux, dopamine EC80; active compounds read low; activity change, negative = inhibition, % at 10 µM; 360,000 compounds, 3.2% hits; in the data active = activity change below about -30%; note: % is set by controls: 0 for no effect and ±100 for the full control effect
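Compound effects on dopamine-evoked calcium signalling were measured in tetracycline-induced HEK293 Trex D1 cells. Dopamine at EC80 followed a 180 s compound pre-read, and fluorescence was tracked kinetically for 180 s more.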
BCR signal inh: inhibitors of chronic active B-cell receptor signaling; ABC-DLBCL IkBa-CBG/CBR reporter, luminescence ratio, 4 h; Potency, µM (doses to about 46.1 µM), for the others: top-dose activity change, negative = inhibition, actives largely listed as inhibitors; 340,000 compounds, 0.05% hits; active = well fitted inhibition curve with a large enough effect in the signal ratio, with a control signal flat, not every such curve was filed as active; inconclusive = small, poorly fitted or top-dose-only effect, or effect the other way, or a change in a side signal; the % refers to the signal ratio;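 note: potency is the fitted concentration of half-maximal effect; plate controls were basal doxycycline-induced cells for no effect and cells given 10 µM MG132 for full effect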
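TMD8 human ABC-DLBCL cells with doxycycline-inducible IκBα–green luciferase fusion and unfused red luciferase, in 0.5% FBS medium; compounds up to 46 uM, 4 h at 37C. Green/red luminescence ratio, filter-overlap corrected, fitted to concentration-response curves.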
The depositor's hits bear a star; ? = inconclusive; · = not tested or not shown; ! = not confirmed by another sample.

SMILES	DRD3 antagonist	D1 PAM	D1 ag	DRD3 agonist	D1 antag	BCR signal inh
O=C(Nc1ccccc1N1CCOCC1)c1ccccc1NS(=O)(=O)c1ccc(F)cc1	8	-8	2	0	-87*	?
COc1ccc(C(=O)Nc2nnc(CC(=O)N/N=C/c3ccc(O)cc3O)s2)cc1	·	-2	46*	·	15	?
CC1(C(=O)NS(=O)(=O)Cc2cccc(Cl)c2)CCN1C(=O)CC1CCCC1 (stereo not given)	-21	·	·	-10	·	·
COc1ccc(-c2cc(-c3ccccc3)nc(SCC(=O)Nc3ncc(C)s3)c2C#N)cc1	-56*	-10	16	-46	5	?
CC/C(=N\NC(=O)c1csc(C)c1C)c1cccs1	?	-1	0	2	0	?
CN(CC(=O)Nc1ccc(Cl)cc1)C(=O)c1ccc(N2CCCC2=O)cc1	-10	-7	2	-1	-39*	3%
N#Cc1ccc(-c2csc(NC(=O)/C=C/c3cccs3)n2)cc1	52	-5	1	9	-44*	4%
COc1ccc(NC(=O)CN(c2ccc(C)cc2)S(=O)(=O)c2cccs2)cc1	·	-2	1	1	16	·
CCN(CC)S(=O)(=O)c1ccc(NC(=O)c2ccc(N(C)S(C)(=O)=O)cc2)cc1	1	-12	8	3	-36*	?
Cc1cc(C(=O)NC2CCCc3c2cnn3-c2cccc(C)c2C)no1 (stereo not given)	27	-6	5	18	-38*	-2%
O=C(Nc1ccc(Br)cc1)/C(=C/c1cccc([N+](=O)[O-])c1)NC(=O)C1CCCCC1	-63*	-1	1	-9	-4	-1%
Cc1ccc(S(=O)(=O)C[C@@H]2OC3CCCCC3N2S(=O)(=O)c2ccc(C)cc2)cc1 (stereo not given in full)	-16	·	·	3	·	·
Cn1c2ccsc2c2cnn(Cc3ccccc3F)c(=O)c21	·	-3	1	·	-29	·
O=C(COc1ccc(S(=O)(=O)NC2CCCCC2)cc1)NC1CCCCC1	-1	1	6	-4	-8	-18%
OCC1(Cc2ccccc2)CCN(Cc2cnc(-c3cccc4ccccc34)nc2)CC1	8	-7	5	-10	-24	?
Cc1ccc(-n2nc(-c3ccc(OC(F)(F)F)cc3)cc2N)cc1C	19	-4	3	2	-32*	?
CC(=O)CCc1ccc(OCC(O)CNCCOc2ccc(C)cc2)cc1 (stereo not given)	-25	7	14	51*	3	5%
Cc1c(Cl)cccc1NC(=S)NNc1ncc(C(F)(F)F)cc1Cl	-75*	-5	10	-75	-17	0%
Cc1cc(C)c2nc(Cl)c(CN(Cc3ccco3)C(=O)Nc3ccccc3C)cc2c1	-29	-3	11	-14	2	-2%
Cc1ccc(-c2nc3ccccc3[nH]2)cc1NC(=O)c1ccc2c(c1)OCO2	-16	-4	2	-8	-12	-7%
Cc1cc2c(SCC(=O)Nc3cccc(O)c3)ncnc2s1	2	·	·	7	·	·
COc1ccccc1-c1cc(C(=O)Nc2sc3c(c2C#N)CCC(C)C3)c2ccccc2n1 (stereo not given)	-63*	-2	0	2	3	-7%
CCC(C(=O)NCc1ccco1)n1nc(C)c2c(C)n(-c3ccc(C)cc3)nc2c1=O (stereo not given)	0	-7	-2	-6	-5	8%
COc1cc(CNc2ccc3[nH]c(=O)[nH]c3c2)cc(Cl)c1OCc1ccccc1F	·	-1	-1	10	-14	·
O=C(NCC[C@@H]1CC[C@@H](NS(=O)(=O)c2ccccc2)[C@@H](CO)O1)c1cc(Cl)cc(Cl)c1	3	·	·	3	·	·
SMILES	DRD3 antagonist	D1 PAM	D1 ag	DRD3 agonist	D1 antag	BCR signal inh
Nc1ccc2c(c1)Nc1ccccc1CC2	6	-7	0	4	-31*	6%
Cc1ccc(S(=O)(=O)N[C@H](C(=O)OCC(=O)NC(=O)c2cccn2C)C(C)C)cc1	2	·	·	35*	·	·
Cc1ccc(S(=O)(=O)NCC(=O)N(CC(=O)NCc2ccco2)Cc2ccco2)cc1	4	-5	1	-10	-6	12%
C[C@@H]1[C@H]2[C@@H](O[C@@H]3O[C@H](CO)[C@@H](O)[C@H](O)[C@H]3O)OC=C(C(=O)O)[C@H]2C[C@@H]1O	-12	1	14	43*	1	-1%
Cc1cccc(C(=O)Nc2nc3nc(-c4ccccc4)cc(=O)n3[nH]2)c1	·	-2	1	6	10	·
Cc1ccc(N(CC(=O)NCCc2ccc(Cl)cc2)S(=O)(=O)c2c(C)noc2C)cc1	-19	4	8	-5	-34*!	-1%
COc1cc2c(cc1OC)CN(Cc1cc(=O)oc3cc(C)c(C)cc13)CC2	5	0	-1	42*	-9	0%
CC(C(=O)NCc1ccccc1)n1c(CSCCOc2ccccc2)nc2ccccc21 (stereo not given)	-25	·	·	-13	·	·
COCc1cc(=O)[nH]c(SCCS(=O)(=O)c2ccc(Cl)cc2Cl)n1	-62*	-2	-1	-8	-6	0%
CCOc1ccccc1-n1c(N)c(C(=O)OC)c2nc3ccccc3nc21	·	-1	0	4	-10	·
CC(C)c1ccc(NC(=O)CCCN2C(=O)NC(C)(C)C2=O)cc1	3	-4	0	5	-53*	6%
CCn1cc(CN2CCC(C(=O)Nc3cccc(-c4cccc(OC)c4)c3)CC2)cn1	?	3	2	-13	-3	1%
O=C1CCCc2ccccc2N1Cc1ccc(Cl)cc1Cl	0	-3	34*	-6	61	15%
FC(F)(F)c1ccccc1-n1c(-c2ccco2)n[nH]c1=S	-19	32*	3	11	4	?
CSc1cccc(NC(=O)c2cc3c(COC(C)=O)cnc(C)c3oc2=O)c1	·	0	0	-10	13	·
COc1ccccc1CNC(=O)c1cc(C)nc2ccccc12	1	-3	1	23	-31*	-12%
CC(NC(=O)CCCN1C(=O)CCn2nc(-c3cn(C)c4ccccc34)cc21)c1ccccc1 (stereo not given)	·	-3	3	-2	-9	·
CCC1CCCCN1c1nc(-c2cccc(OC)c2O)nc2ccccc12 (stereo not given)	28	9	0	31*	36	3%
O=C(c1cccs1)c1cn(CCOc2ccccc2Cl)c2ccccc12	·	-7	6	2	-2	·
CCC(=O)N1CCC1(C)C(=O)Nc1ccc2c(c1)CCN2C(C)=O (stereo not given)	-7	·	·	-1	·	·
CCOC(=O)C1(Cc2ccc(Cl)cc2)CCN(C(C)Cc2ccc(O)c(OC)c2)CC1 (stereo not given)	?	-8	28	-10	-37*	?
